Hits are enriched below; roughly 3.8% of the tested compounds scored in any of these assays.
TIM10 inh: inhibits growth of TIM10 yeast strain; 330,000 compounds, 1.4% hits; inhibition, % at 10 µM; S. cerevisiae TIM10 strain growth, BacTiter-Glo luminescence, 24 h;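 active = inhibition of 40% or more at the single tested concentration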;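 also: wild-type TIM10 isogenic control strain grown at permissive 25 °C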
tim10-1 inh: inhibits growth of tim10-1 mutant yeast | S. cerevisiae tim10-1 ts strain growth, BacTiter-Glo, 24 h | inhibition, % at 20 µM | 330,000 compounds, 2.2% hits;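 active = inhibition of at least 40%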;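 also: mutant grown at 25 °C; 0% = DMSO wells with yeast and 100% = wells holding no yeast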
tim23-1 inh: growth inhibitors of tim23-1 mutant yeast | inhibition, % at 20 µM | 330,000 compounds, 1.3% hits | S. cerevisiae tim23-1 growth, BacTiter-Glo luminescence, 24 h;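 active = growth inhibition of the mutant yeast at or above 50%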;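 also: temperature-sensitive mutant grown at 25 °C; plate controls were DMSO-treated mutant yeast for no effect and medium wells lacking yeast for full effect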
PfHsp90 set2: inhibits growth of yeast expressing Plasmodium falciparum Hsp90 | S. cerevisiae expressing PfHsp90, BacTiter-Glo ATP, 48 h; yeast lacking PDR1 and PDR3 efflux regulators | AID 504621 | 310,000 compounds, 0.32% hits | inhibition, % at 9.4 µM;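 active = every replicate shows inhibition above about 80%, whatever the replicate mean, limit read from the data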;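 also: 0% = DMSO neutral controls and 100% = 20 µM radicicol positive controls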
Beta2AR agonist: agonists of human beta-2 adrenergic receptor inducing internalization; response, % (test concentration not listed); 340,000 compounds, 0.43% hits; Am2.2-beta2AR cells, FAP receptor internalization, flow cytometry; P07550;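 active = response above a set limit, near 3 SD of response in nonfluorescent compounds, cut at about 42% in these data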
Target sequence (P07550 whole entry, looked up): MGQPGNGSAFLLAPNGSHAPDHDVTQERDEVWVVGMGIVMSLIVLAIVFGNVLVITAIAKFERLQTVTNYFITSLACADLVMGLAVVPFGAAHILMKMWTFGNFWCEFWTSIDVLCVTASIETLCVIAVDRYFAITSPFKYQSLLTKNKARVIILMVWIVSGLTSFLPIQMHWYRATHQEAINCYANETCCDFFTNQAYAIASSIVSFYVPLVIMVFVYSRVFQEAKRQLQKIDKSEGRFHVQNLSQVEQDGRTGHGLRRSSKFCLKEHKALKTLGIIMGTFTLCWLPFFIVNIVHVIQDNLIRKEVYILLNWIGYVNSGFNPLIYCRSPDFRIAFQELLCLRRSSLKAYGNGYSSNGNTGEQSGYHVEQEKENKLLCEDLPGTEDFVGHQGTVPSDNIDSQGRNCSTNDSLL
tim10-1 confirm: tim10-1 yeast growth inhibition, confirmed; shares compounds with tim10-1 inh; S. cerevisiae tim10-1 ts strain growth, BacTiter-Glo, 24 h; inhibition, % at 20 µM; 7,400 compounds, 56% hits;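 active = inhibition of yeast growth at or above a set limit in either of two repeat tests at 20 µM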;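 also: tim10-1 mutant grown at permissive 25 °C to find synthetic lethal compounds; 0% = DMSO yeast wells and 100% = medium wells without yeast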
tim10 confirm: confirmation of TIM10 yeast growth inhibitors; S. cerevisiae tim10 strain growth, BacTiter-Glo luminescence, 24 h; shares compounds with TIM10 inh; 4,600 compounds, 63% hits; inhibition, % at 10 µM;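 active = inhibition of yeast growth at or above a set limit in either of two replicates at 10 µM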;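 also: this counterscreen used the strain with wild-type TIM10; 0% = yeast with DMSO and 100% = medium wells lacking yeast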
Active calls of the source: *; . = no result given; ! = a repeat was not active.

SMILES	TIM10 inh	tim10-1 inh	tim23-1 inh	PfHsp90 set2	Beta2AR agonist	tim10-1 confirm	tim10 confirm
COC(=O)C(=C/C(C)=C/c1cccs1)C(=O)OC	43*	44*	38	6	4	28	43*
CCOC(=O)c1sc(NC(=S)NC(=O)CC(C)C)cc1C	58*	53*	7	-26	4	42*	51*
CC1(C)CC(NC(=O)C2CCN(S(=O)(=O)c3ccc(Cl)c(C(F)(F)F)c3)CC2)CC(C)(C)N1	.	.	.	4	25	.	.
CN(C)CCN(C(=O)c1ccc(S(=O)(=O)N(C)c2ccccc2)cc1)c1nc2ccc(Cl)cc2s1	0	13	7	-3	0	.	.
CC1CCC2(CC1)NC(=O)N(CC(=O)N1CCN(S(=O)(=O)c3ccc4c(c3)CCC4)CC1)C2=O (stereo unspecified)	-4	-11	-2	.	-14	.	.
C=CCn1c(CCc2cc(C(C)(C)C)c(O)c(C(C)(C)C)c2)n[nH]c1=S	42*	50*	47	-3	11	21	40*
Cc1cccc(C)c1NC(=S)Nc1ccc(Cl)c(Cl)c1	52*	47*	25	-9	14	38*	48*
CC(c1ccccc1)n1c(-c2ccncc2)n[nH]c1=S (stereo unspecified)	0	9	12	-12	-4	.	.
CC(NC(=O)Cc1ccsc1)c1ccc(Cl)cc1Cl (stereo unspecified)	17	19	13	-1	-10	.	.
Cc1ccnc(Nc2nc(-c3c(C)nc4sccn34)cs2)c1	45*	44*	11	-12	2	13	32*
FC(F)(F)Oc1ccc(NC(=S)Nc2ccc(OC(F)(F)F)cc2)cc1	57*	50*	49	16	15	62*	70*
CCOC(=O)N1CCN(c2nc3ccc(C)cc3n3cnnc23)CC1	-9	16	24	-3	-16	.	.
O=C(/C=C/c1cc(Br)ccc1O)c1ccco1	66*	-130	-86	101*	86*	.	80*
CC1=Nc2ccccc2/C1=C\c1nc(-c2ccccc2)oc1O	45*	42*	26	-20	-87	34*	35*
O=C(CSc1ccccc1)Nc1ccc2c(c1)OCCO2	-9	-10	24	-21	3	.	.
Cc1nc(-c2ccccc2)cc(=O)[nH]1	7	8	0	.	-1	.	.
COc1nnc(-c2ccc(N3CCCCC3)c(N)c2)c2ccccc12	49*	44*	49	3	-6	36*	40*
CCCc1ccc(OC(=O)c2ccc(O)cc2Cl)cc1	41*	51*	42	2	13	38*	45*
CN(C)c1ccc(/C=N/NC(=S)NCc2ccccc2)cc1	55*	43*	26	.	-15	32*	44*
CCOC(=O)C1CCN(C(=O)c2sc3nc(-c4ccc(F)cc4)cn3c2C)CC1	78*	74*	43	-2	10	74*	69*
C=C[C@]1(C)C[C@@H](OC(=O)CSCCN(CC)CC)[C@]2(C)C(C)CC[C@]3(CCC(=O)[C@H]32)[C@@H](C)[C@@H]1O (stereo partly specified)	42*!	46*	34	21	9	40*!	38*
Cc1cc(C)cc(N2C(=O)CC(Sc3ncn[nH]3)C2=O)c1 (stereo unspecified)	41*	45*	43	-26	-2	35*	32*
Cc1ccc2nc(NC(=O)COC(=O)c3ccco3)sc2c1	31	7	17	.	14	.	.
Cc1ccc(NC(=O)CN(C)C(=O)c2cc(S(=O)(=O)N(C)C)ccc2N2CCCC2)cc1	6	14	25	.	3	.	.
Cc1cc(Sc2nc(N)ncc2[N+](=O)[O-])ncn1	49*	51*	41	39	5	48*	32*
SMILES	TIM10 inh	tim10-1 inh	tim23-1 inh	PfHsp90 set2	Beta2AR agonist	tim10-1 confirm	tim10 confirm
Cc1cccc(NC(=O)c2cc([N+](=O)[O-])ccc2N2CCCCC2)n1	47*	43*	31	-42	-5	39*	18
CCCn1c(SCC(=O)Nc2ccccc2C(=O)OC)nc2c1c(=O)n(C)c(=O)n2C	46*	60*	31	4	-8	45*	46*
CC(=O)Nc1ccc(S(=O)(=O)N2CCSC2c2ccc(Cl)cc2)cc1 (stereo unspecified)	40*	53*	47	23	-9	39*	-25
Cc1ccnn2cc3c(=O)n(C)c(=O)n(C)c3c12	72*	53*	41	.	.	51*	-9
O=C(OCC(=O)N1CCc2ccccc21)c1c2c(nc3ccccc13)CCCC2	40	39	34	19	18	.	.
N#C/C(=C\c1ccccc1)C(=O)Nc1cc(S(=O)(=O)N2CCOCC2)ccc1N1CCCC1	49*	52*	49	2	-5	33*	24
CCOC(=O)c1cnc2ccc(OC)cc2c1Nc1ccc2c(c1)OCCO2	43*	56*	48	0	6	48*	14
O=C(C1CCCN(S(=O)(=O)c2ccc(Cl)cc2)C1)N(Cc1cccs1)C1CC1 (stereo unspecified)	43*	36	37	8	-1	.	-4
O=C(NC(=S)Nc1ccccc1[N+](=O)[O-])c1cncc(Br)c1	17	40	45	-32	2	14	.
Cc1cc(C)c(C(=O)NNC(=O)c2cccnc2)c(C)c1	-11	11	8	-51	3	.	.
Cc1cccc(NC(=S)N=Nc2c(O)n(CN3CCOCC3)c3ccccc23)c1C	59*	59*	35	-103	9	36*	41*
Oc1ccc(Cl)cc1-c1cc(-c2ccccc2Cl)[nH]n1	41*	49*	37	4	4	36*	37*
C[C@]12c3[nH]c4ccc(Cl)cc4c3CCN1C(=O)[C@@H](CC(=O)NCc1ccco1)C[C@@H]2C(=O)N1CCCCC1	-4	19	34	-5	-2	.	.
O=C(O)c1cccc(Nc2nc(-c3ccccc3)nc3ccccc23)c1	5	15	-2	-15	-2	.	.
CN(c1ccccc1)S(=O)(=O)c1ccc(Cl)c(C(=O)OCC(=O)c2c(N)n(C)c(=O)n(C)c2=O)c1	.	.	.	1	18	.	.
C=CCN(C)CC/C=C1\c2ccccc2CSc2ccccc21	10	38	18	29	0	.	.
COc1ccc(Br)cc1C(C[N+](=O)[O-])c1c(N)n(C)c(=O)n(C)c1=O (stereo unspecified)	19	28	37	1	5	.	.
COc1ccc(CN(Cc2nc3ccccc3c(=O)[nH]2)C(=O)NC2CCCCC2)cc1	29	28	11	-11	-7	.	.
Cc1nnc(-c2cccc(Br)c2)c2cn(-c3ccc(Br)cc3)nc12	30	20	-4	-17	-2	.	.
CN1CCN(c2ccc(C(F)(F)F)cc2NC(=O)Nc2ccccc2)CC1	-1	19	3	-12	17	.	.

High-throughput results as filed in PubChem.
